{"source": "PubChem BioAssay (NCATS)", "data": [{"assay": "qHTS drug screen for cell cycle checkpoint inhibitors in PARPi-resistant BRCA-mutant ovarian cancer cell lines. (AID 1963452)", "settings": "PEO1/OlaR viability, CellTiter-Glo luminescence, 96 h; measured here: PEO4 Z-AUC; stronger effect = lower value", "in_short": "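PEO1, PEO4 and PEO1/OlaR ovarian cancer cells, 600 per well, exposed 96 h at 37C to a dilution series. Viability read by CellTiter-Glo luminescence, normalized to DMSO and empty wells; activity summarized as Z-AUC.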", "values": [{"smiles": "CO[C@@H](C)Cn1c(=O)n(C)c2cnc3ccc(-c4cncc(C(C)(C)O)c4)cc3c21", "Z-AUC": -2.14}, {"smiles": "c1cc(Nc2cc(C3CC3)[nH]n2)nc(Nc2ccc3nc[nH]c3c2)n1", "Z-AUC": -2.23}, {"smiles": "CCN1CCN(Cc2ccc(NC(=O)Nc3ccc(Oc4cc(NC)ncn4)cc3)cc2C(F)(F)F)CC1", "Z-AUC": -1.71}, {"smiles": "CCN1CCN(Cc2ccc(Nc3ncc(F)c(-c4cc(F)c5nc(C)n(C(C)C)c5c4)n3)nc2)CC1", "Z-AUC": 0.621}, {"smiles": "O=C(c1ccc(/C=C/c2n[nH]c3ccccc23)cc1)N1CCNCC1", "Z-AUC": -0.438}, {"smiles": "O=C(C(c1ccccc1)c1ccccc1)N1CCN(CC(O)COc2cccc3ncccc23)CC1", "note": "(stereo not drawn)", "Z-AUC": 0.296}, {"smiles": "Cc1cc(O)c(-c2ccc([C@@H](C)CN(C)C)cc2)c2c1[nH]c(=O)c1sccc12", "Z-AUC": -2.02}, {"smiles": "CN1CCN(c2ccc(C(=O)Nc3n[nH]c4ccc(Cc5cc(F)cc(F)c5)cc34)c(NC3CCOCC3)c2)CC1", "Z-AUC": -1.38}, {"smiles": "CCNCc1nc2c(N)nc3ccccc3c2n1CC(C)(C)O", "Z-AUC": 0.404}, {"smiles": "COc1cc2c(NC3CCN(CC4CCCCC4)CC3)nc(N3CCCN(C(C)C)CC3)nc2cc1OCCCN1CCCCC1", "Z-AUC": -0.248}, {"smiles": "COc1cc(OC)c(/C=C/S(=O)(=O)Cc2ccc(OC)c(NCC(=O)O)c2)c(OC)c1", "Z-AUC": -1.96}, {"smiles": "CN1CCN(C(=O)c2ccc3cc(CCNc4ncnc5ccc(C#N)cc45)ccc3c2)CC1", "Z-AUC": -0.499}, {"smiles": "Clc1cc2c(NC3CCCC3)nnc(-c3ccncc3)c2cc1Cl", "Z-AUC": 0.556}, {"smiles": "C=CC(=O)Nc1cccc(Nc2nc(Nc3ccc(N4CCN(C(C)=O)CC4)cc3OC)ncc2C(F)(F)F)c1", "Z-AUC": -0.058}, {"smiles": "O=C(O)c1ccc(CN2CCC(CN[C@@H]3C[C@H]3c3ccccc3)CC2)cc1", "Z-AUC": 0.899}, {"smiles": "COC(=O)N[C@@H](C)CNc1nccc(-c2cn(C(C)C)nc2-c2cc(Cl)cc(NS(C)(=O)=O)c2F)n1", "Z-AUC": -0.157}, {"smiles": "COc1ccc(C(=O)C2CCN(CC(=O)N(Cc3nc4c(c(=O)[nH]3)COCC4)CC3CC3)CC2)cc1", "Z-AUC": -0.695}, {"smiles": "C[C@H](Nc1ncnc2nc[nH]c12)c1cc2ccc(F)cc2nc1-c1ccccn1", "Z-AUC": 0.432}, {"smiles": "CC#CC(=O)N1CCC[C@H]1c1nc(-c2ccc(C(=O)Nc3ccccn3)cc2)c2c(N)nccn12", "Z-AUC": 0.342}, {"smiles": "C=C1C(=O)O[C@H]2[C@H]1CC/C(C)=C/CC[C@@]1(C)O[C@@H]21", "Z-AUC": 0.819}, {"smiles": "NC[C@@](O)(c1ccc(Cl)cc1)c1ccc(-c2cn[nH]c2)cc1", "Z-AUC": -1.28}, {"smiles": "COc1ccc(Cl)c(Nc2nc3ccccc3nc2NS(=O)(=O)c2cccc(NC(=O)C(C)(C)N)c2)c1", "Z-AUC": 0.742}, {"smiles": "CS(=O)(=O)c1ccc(-c2nnc(/C=C/c3nnc(-c4ccc(C#N)cc4)o3)n2-c2ccccc2Cl)nc1", "Z-AUC": -0.0878}]}]}
